Screening data from PubChem.
D1 potentiator: human D1 dopamine receptor positive modulation; HEK293 TREx D1 cells, calcium flux, dopamine EC20 potentiation; potentiation, % at 10 µM; 0.036% of 360,000 active; in the data active means potentiation above about 30%; further: 0% is about no effect
D1 ag: human D1 receptor agonism; P21728; HEK293 T-REx D1 cells, calcium flux, agonist mode; activation, % at 2 µM; 1% of 360,000 active; further: 0% is about no effect
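Tetracycline-induced HEK293 TREx D1 cells, force-coupled to calcium signalling, were dye-loaded with a no-wash calcium kit. Compound was pin-added after a 10 s baseline. Fluorescence was read kinetically at 1 cycle/s for 180 s, with calcium rises flagged as agonism.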
TRHR agonist: TRH receptor (human) agonism. P34981. TRHR cells, calcium flux fluo-8, FDSS agonist mode. activation, % at 2 µM. 0.18% of 360,000 active. AID 493084; further: 0% is about no effect
Target sequence (P34981 whole entry, looked up): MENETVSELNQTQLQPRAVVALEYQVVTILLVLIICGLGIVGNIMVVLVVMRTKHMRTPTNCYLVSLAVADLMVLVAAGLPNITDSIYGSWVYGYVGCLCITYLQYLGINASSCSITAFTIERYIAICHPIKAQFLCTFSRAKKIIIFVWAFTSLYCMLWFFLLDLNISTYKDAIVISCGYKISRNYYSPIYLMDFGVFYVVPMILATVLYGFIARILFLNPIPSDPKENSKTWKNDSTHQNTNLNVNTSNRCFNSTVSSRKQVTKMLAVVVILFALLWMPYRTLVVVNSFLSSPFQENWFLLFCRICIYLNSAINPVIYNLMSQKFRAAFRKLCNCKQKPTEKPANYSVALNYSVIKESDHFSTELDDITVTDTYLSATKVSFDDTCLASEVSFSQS
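Read-out: compound-evoked intracellular calcium rise in TRHR cells, fluo-8 dye, kinetic FDSS fluorescence at 1 s/cycle following a 10-cycle baseline. Cells cultured overnight before dye loading (30 min–1.5 h, RT).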
TRHR PAM: allosterically enhances the human TRH receptor; TRHR cells, fluo-8 calcium fluorescence, EC20 TRH enhancement; enhancement, % at 2 µM; 0.66% of 360,000 active; AID 493056; in the data active means enhancement above about 30%; further: 0% is about no effect
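Enhancer read-out: after compound pinning and an initial kinetic agonist-mode read, an EC20 of TRH (10 nM final) was injected and fluo-8 calcium signal (Ex 480/Em 530) followed at 1 s/cycle for 100 cycles in TRHR-expressing cells.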
GRP78 ERSR act: induces the endoplasmic reticulum stress response in human glioma cells | U87-MG GRP78 promoter luciferase reporter, 16 h | Potency, µM, for inactives: top-dose activation, hits mostly activators | 0.02% of 420,000 active | AID 602332; active means well fitted activation curve with a large enough effect; further: potency means the concentration at half of the fitted maximal effect; series mostly up to about 76 µM; % of control where 0% means no effect; nearly all actives have a fitted effect of over 35% in size
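ERSR induction read as luciferase luminescence (Bright-Glo, 10 min at room temperature) in stably transfected human U87-MG glioma cells exposed to compounds for 16 h, using GRP78 as sensor.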
D1 antag: antagonists of human D1 dopamine receptor; 3.2% of 360,000 active; HEK293 TREx D1 cells, calcium flux, dopamine EC80; active compounds read low; activity change, negative = inhibition, % at 10 µM; P21728; in the data active means activity change below about -30%; further: on the % scale 0 is the no-effect control and ±100 the full control effect
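Calcium flux readout: force-coupled, inducible Hek293 Trex D1 line, cells induced overnight at 30 C with tetracycline, dye-loaded 30–90 min at RT. Antagonism scored against EC80 dopamine challenge given 180 s after compound.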
Active calls of the source: *. Sampled rows, rich in hits. Any-hit rate of the full collection: about 4%. Unless noted, no stated cut-off is given here; in the data, active means activation above about 30%; inactive means the rest.

How did Cc1cccc(N2CCN(CCNC(=O)Nc3ccc(Cl)cc3)CC2)c1C do in these assays?
D1 potentiator: -3; D1 ag: 30*; TRHR agonist: 3; TRHR PAM: 4; GRP78 ERSR act: 1%; D1 antag: -33*

What do the screens show for `CC(=O)OCc1c(C(F)(F)F)nn(C)c1Oc1cccc(C(F)(F)F)c1`?
D1 potentiator: -12; D1 ag: 18; TRHR agonist: 0; TRHR PAM: 15; GRP78 ERSR act: 4%; D1 antag: -35*

How did Clc1nc(-c2n[nH]nc2Cl)n[nH]1 do in these assays?
D1 potentiator: -6; D1 ag: 0; TRHR agonist: 0; TRHR PAM: 0; GRP78 ERSR act: 1%; D1 antag: -31*

What do the screens show for `CC(C)(C)N(Cc1ccccc1)C(=O)COC(=O)c1ccccc1SCC(=O)N1CCCC1`?
D1 potentiator: -6; D1 ag: 0; TRHR agonist: 0; TRHR PAM: -1; GRP78 ERSR act: -3%; D1 antag: -38*

How did O=C(c1cc(-c2ccccc2O)on1)N1CCc2ccccc2C1 do in these assays?
D1 potentiator: -6; D1 ag: 3; TRHR agonist: 0; TRHR PAM: -1; GRP78 ERSR act: -3%; D1 antag: -32*

Results for O=C(CCSc1ccc(Cl)c(Cl)c1)NC12CC3CC(CC(C3)C1)C2 ?
D1 potentiator: -5; D1 ag: 41*; TRHR agonist: -3; TRHR PAM: 12; GRP78 ERSR act: 10%; D1 antag: -4

How did Cn1c(CC(=O)Nc2ccccc2)nnc1SCC(=O)Nc1ccc(N2CCOCC2)cc1 do in these assays?
D1 potentiator: -2; D1 ag: 1; TRHR agonist: 1; TRHR PAM: 2; GRP78 ERSR act: -1%; D1 antag: 3

Results for CCOC(=O)OCC1OC(C#Cc2ccccc2)C=CC1Oc1cccc(N(C)C)c1 (stereo unspecified) ?
GRP78 ERSR act: -4%

What do the screens show for `COC(=O)CN1C(=S)N(c2ccc(Cl)cc2)C(=O)C1CC(=O)Nc1ccc(F)cc1` (stereo unspecified)?
D1 potentiator: -6; D1 ag: 16; TRHR agonist: 0; TRHR PAM: 4; GRP78 ERSR act: -3%; D1 antag: -10

How did COc1cc(NC(=O)CCN2CCN(c3ccccc3F)CC2)cc(OC)c1 do in these assays?
D1 potentiator: -11; D1 ag: 3; TRHR agonist: 0; TRHR PAM: 11; GRP78 ERSR act: 0%; D1 antag: -42*

What do the screens show for `CC(C)CCOc1ccccc1Cn1c(=O)sc2ccccc21`?
D1 potentiator: -4; D1 ag: 35*; TRHR agonist: -1; TRHR PAM: 1; GRP78 ERSR act: -2%; D1 antag: 14

What do the screens show for `O=S(=O)(NCC(c1ccco1)N1CCN(c2ccccc2)CC1)c1ccc(F)cc1` (stereo unspecified)?
D1 potentiator: -14; D1 ag: 3; TRHR agonist: -1; TRHR PAM: 2; GRP78 ERSR act: -3%; D1 antag: -30*

Results for CC(C)c1nccn1CCC(=O)O ?
D1 potentiator: -28; D1 ag: 3; TRHR agonist: 0; TRHR PAM: -23; GRP78 ERSR act: -1%; D1 antag: -44*

Results for Cc1ccc(CCNC(=O)CCCn2nc(C)c3c(C)n(-c4ccccc4)nc3c2=O)cc1 ?
D1 potentiator: -2; D1 ag: 3; TRHR agonist: 0; TRHR PAM: -5; GRP78 ERSR act: 4%; D1 antag: 4

How did CC1=C(C(=O)NCc2ccc(Cl)cc2)C2(CCCCCC2)OC1=O do in these assays?
D1 potentiator: 4; D1 ag: 45*; TRHR agonist: 0; TRHR PAM: 5; GRP78 ERSR act: -1%; D1 antag: 8

How did CCOc1ccc(Cn2nnc(-c3ccc(S(C)(=O)=O)cc3)n2)cc1OCC do in these assays?
D1 potentiator: -9; D1 ag: 2; TRHR agonist: -1; TRHR PAM: -1; GRP78 ERSR act: -1%; D1 antag: -16

What do the screens show for `COc1ccc(C2=NN(C(=S)Nc3ccccc3)C(c3ccccc3)C2)cc1` (stereo unspecified)?
D1 potentiator: -2; D1 ag: 3; TRHR agonist: 0; TRHR PAM: 1; GRP78 ERSR act: 0%; D1 antag: -8
